# Source: ChEMBL document CHEMBL3988442, “University of Dundee, Small-Polar-MMV Screening Library” (2021)
# “And” between values parts separate entries of the source, which are not always exact repeats. Identical values can stand only once. About 1,200 (3.2%) of roughly 38,000 compounds showed an effect of 50% or more. The median lay at about -58%. What follows is part of a selection rich in strong results, with near analogues and random picks from the rest.
# Test system: Plasmodium falciparum
# Assay: Calibr Malaria Delayed Death Assay SOP
# Format: functional, organism-based
# Parameters: scale not given: in the data most compounds retested in dose-response had high values
# Settings: concentration 4.99e-06 (unit not given; other assays of the set use mol/L)
SMILES,Percent Effect [%],Percent Effect (4.99 µM)
COc1ccc(CN2CCC(O)(CN3CCCCC3)C2)c(C)c1 (configuration not stated),66.37,
Cc1nc(C)n(CC2CCCN2Cc2ccn(-c3ccccc3)n2)n1 (configuration not stated),-118.1,
CCCc1nnc([C@H]2CCN(Cc3ncc[nH]3)C2)o1,-53.09,
CCc1noc(C(C)N(C)CC(=O)Nc2cccc(C)c2C)n1 (configuration not stated),-134.7,
Fc1cccnc1N1CCC2(CNCCC2(F)F)C1 (configuration not stated),45.04,
CN(CCOCC1CC1)C(=O)Nc1ccc([S+](C)[O-])cc1 (configuration not stated),-126.1,
CC(C)(C(=O)NCC1CCN(Cc2ncc[nH]2)C1)c1ccccc1 (configuration not stated),-18.61,
CN(Cc1ccon1)c1nc(-c2ccccn2)nc2c1CCNCC2,75.26,
CN(C)CCNC(=O)C1Cc2nc(-c3ccsc3)sc2N1CC1CC1.O=C(O)C(F)(F)F (configuration not stated),9.733,
CCS(=O)(=O)N1CC(c2nc(-c3ccsc3)no2)C1,-143.6,
CN1CCC2(CC1)CC(NC(=O)c1csnn1)c1ccccc1O2.O=C(O)C(F)(F)F (configuration not stated),-14.05,
O=C(c1coc(COc2cccc3cnccc23)n1)N1CCCCCC1,16.31,
NCc1ccc(Oc2cccc(Cl)c2Cl)cc1,19,
COc1ncc(CN(CCN(C)C)Cc2ccc(C)s2)cn1,-3.016,
CN(C)c1ccc(CNC2(c3ccc(F)cc3)CCOCC2)cc1F,25.79,
Cc1ccncc1NS(=O)(=O)c1ccc(Cl)s1,-120.5,
COc1cccc(CC(=O)N2CC[C@@H]3CN(C)S(=O)(=O)[C@@H]3CC2)c1,-25.41,
NC(=O)c1cc(NC(=O)NCCc2cc(F)cc(F)c2)ccc1F,-73.47,
Cc1cc(N2CCCC(N(C)C)C2)n2nccc2n1 (configuration not stated),-65.48,
CCn1nc(C)cc1C(=O)N1C[C@@H]2C[C@@H](c3noc(C)n3)O[C@@H]2C1,-70.6,
CCc1noc(C)c1C(=O)N1CCC2(CCCN(CC(C)(C)C)C2=O)C1 (configuration not stated),,-34.55% and -37.04%
CNC(=O)c1cc2c(nc1N(C)C)CCN(c1ncccn1)CC2.O=C(O)C(F)(F)F,-20.28,
CC(=O)Nc1ccc(-c2ccccc2CCN)cc1,-117.7,

SMILES,Percent Effect [%],Percent Effect (4.99 µM)
Cc1cnn(CCNCc2ccc(OCc3cscn3)cc2)c1,-21.22,
CC1CN(C)CCN1C(=O)c1ccn(-c2ccc(F)cc2)n1 (configuration not stated),-53.04,
COc1cccc(-c2n[nH]cc2CNCC2CCS(=O)(=O)C2)c1 (configuration not stated),-56.98,
Cc1ccc(C2CCCN2CC(=O)N(CCC#N)c2ccccc2)cc1 (configuration not stated),61.31,
O=C(Cc1ccncc1)N1CCC2(CC1)CC(c1ccccc1)CO2.O=C(O)C(F)(F)F (configuration not stated),-32.94,
CCN(CC)Cc1cc(=O)n2c(n1)CN(C(=O)c1ccnnc1)CCC2.O=C(O)C(F)(F)F,-110.9,
CN(C)c1nc2c(c(NCc3cc(O)ncn3)n1)CCCC2,89.31,
O=C(C1CCOCC1)N1C[C@H]2CCC[C@@]2(COc2cccnc2)C1.O=C(O)C(F)(F)F,-16.46,
NCC(c1ccccc1)N1CCc2sccc2C1 (configuration not stated),56.94,
Cc1cc(C)n(Cc2ccc(-c3noc(C(=O)NCCO)n3)cc2)n1,-66.65,
CS(=O)(=O)N1CCC2(CCN(Cc3nccs3)CC2)CC1.O=C(O)C(F)(F)F,-92.74,
COc1ccccc1N1CCN(C(=O)CCc2nncn2C)C(C)C1 (configuration not stated),-70.09,
CCN1CCC2(CC1)CC(NCc1cccs1)c1ccccc1O2.O=C(O)C(F)(F)F.O=C(O)C(F)(F)F (configuration not stated),85.8,
O=C(NCCc1ccncc1)[C@H]1C[C@@H]2CCN(c3nncs3)C[C@H]2O1,-93.92,
O=C(CN(CC(O)c1ccc(F)cc1)C1CC1)Nc1cccnc1 (configuration not stated),-24.09,
CCn1ccnc1C1CCN(Cc2c(F)cccc2F)CC1,-140,
CN1C(=O)CC[C@]12CC[C@@H](NC(=O)NCc1cccnc1)CC2.O=C(O)C(F)(F)F,-78.37,
c1ccc(C(OCCNC2CCc3ncnn3C2)c2ccccc2)cc1 (configuration not stated),43.54,
Cc1ccc(F)c(S(=O)(=O)N2CCCC2c2ccncc2)c1 (configuration not stated),-74.84,
CC(C)N(C)C(=O)C1=NOC2(CCN(C(=O)c3ccnnc3)C2)C1 (configuration not stated),-187.4,
CCc1nc(C2CCCN2CC(=O)Nc2cc(C)nn2C)no1 (configuration not stated),-146.1,
NC(=O)CCNCc1c(Cl)cccc1N1CCCC1,65.52,
O=C(O)C(F)(F)F.O=C(c1cccs1)N1CC[C@@H]2CN(C3CCOCC3)CCO[C@@H]2C1,-28.53,

SMILES,Percent Effect [%],Percent Effect (4.99 µM)
Cc1sc2nc(C(F)(F)F)nc(N3CCN(S(C)(=O)=O)CC3)c2c1C,-77.64,
CC(C)c1nsc(N2CCC(OCCN3CCOCC3)CC2)n1,-47.66,
COC(=O)NCC(=O)NCC(C)(C)c1cccc(C(F)(F)F)c1,46.67,
CN1CCCC(N(C)S(=O)(=O)c2cccc3ncccc23)C1 (configuration not stated),28.23,
CNS(=O)(=O)c1cccc(C(C)NCc2ccco2)c1 (configuration not stated),0.2758,
Cc1cccc(C(=O)N2CCCn3cnc(CN4CCCC4=O)c3C2)n1,-0.7301,
Cn1cc(C[C@H]2[C@H](O)CCN2Cc2ccc(F)cc2)cn1.O=C(O)C(F)(F)F,1.719,
COc1ccc(CC(=O)Nc2ccc3ncn(C)c(=O)c3c2)cc1,-105.2,
CC(C)n1ncc2c1NC(=O)CC21C(=O)Nc2c(Cl)ccc(Cl)c21 (configuration not stated),83.19,
Cc1csc(C2CCCCN2C(=O)CN(C)C2CC2)n1 (configuration not stated),-127,
CC(Cn1cccn1)NCCCc1nc(-c2cccs2)no1 (configuration not stated),66.81,
CC(C)N(CC1CCCN(Cc2ccon2)C1)C(=O)OC(C)(C)C (configuration not stated),-9.372,
Cn1ccnc1CCNC(=O)C1CCCN(Cc2cccc(F)c2)C1 (configuration not stated),58.15,
CC(=O)N1CCN(CCNS(=O)(=O)c2cc(F)cc(F)c2)CC1,-120.9,
O=S(=O)(Nc1cnn(C2CCOCC2)c1)c1ccc(Br)cc1,-25.25,
COc1cccc(CCn2ccnc2-c2cn(C3CCNCC3)nn2)c1,,-32.98% and -26.9%
Cc1ccccc1C1(C(=O)NCCN2CCCC2)CCOCC1,-7.598,
CCS(=O)(=O)N1Cc2ncn(CC3CC3)c2C(COCC2CC2)C1.O=C(O)C(F)(F)F (configuration not stated),-83.39,
Cc1ccccc1CN1C[C@@H](CN(C)CCO)[C@@H](CO)C1,6.489,
CN(C)c1cc(C(=O)Nc2cccnc2N2CCSCC2)ccn1,-48.21,
O=C(CCC1CCCO1)NCCCC(=O)Nc1ccc(Cl)cc1 (configuration not stated),-199.2,
CCN1CCC(CNC(=O)c2cc(Cl)c[nH]2)CC1,-105.8,
FC(F)(F)Oc1cccc(CNC[C@H]2Cn3ccnc3CO2)c1,-105.1,

SMILES,Percent Effect [%],Percent Effect (4.99 µM)
O=C1NC(c2ccccc2)=N[C@@]12CC[C@@H]1CN(Cc3ccco3)C[C@@H]12,17.95,
O=C(COc1coc(CN2CCCC2)cc1=O)Nc1cc(Cl)ccc1Cl,79.74,
CCN(CC)S(=O)(=O)NC1CCN(c2ccc(OC)cc2)CC1,-62,
Cc1cc(-n2cccn2)ccc1CN1C[C@@H](CN(C)C)[C@@H](CO)C1,52.18,
Cc1noc([C@@H]2CC[C@@H]3[C@@H](CCN3S(=O)(=O)c3ccccc3)O2)n1,-19.99,
CO[C@@H]1CCN(c2ncccn2)[C@H]1Cc1ccccc1,-224.1,
COc1ccccc1N1CCC(CNCc2c(C)nn(C)c2OC)C1 (configuration not stated),51.83,
Cn1nc(C(=O)NC2(c3ccc(Cl)cc3)CCCC2)ccc1=O,37.39,
CCc1ccc2nc(NCCCN(CCO)CCO)cc(C)c2c1,83.32,
N#CCCN(Cc1ccco1)C(=O)CN1CCCC1c1cccs1 (configuration not stated),2.269,
Cn1cc(CN2CCC3(CCCN(Cc4ccccn4)C3)CC2)cn1,-52.6,
CCOc1ccc(C(C)Nc2ncnc3c2CCNC3)cc1OCC (configuration not stated),46.78,
CC(C)N1CCOC(Cc2nn3c(Cc4ccccc4)nnc3s2)C1 (configuration not stated),-78.89,
CCC(CC)NC(=O)c1cccnc1N1CCCC1c1ccccn1 (configuration not stated),-135.6,
COc1c(C)cnc(CN(C)C(=O)c2ccccc2O)c1C,-65.02,
CC(=O)N1C[C@H](NS(=O)(=O)c2cccc(Cl)c2)[C@@H](C(C)C)C1,-122,
CN(C)C(=O)N1CCC2(CCCN(c3ncccn3)C2)C1.O=C(O)C(F)(F)F (configuration not stated),-156.2,
O=C(Cn1cc(C2CC2)nn1)N(Cc1cccs1)CC1CCCO1 (configuration not stated),-9.508,
COc1ncc(C2(O)CCN(Cc3cc(F)cc(F)c3)CC2)c(OC)n1,-99.52,
Cc1cc(C)c(CNC(=O)C(C)Oc2ccccc2F)c(=O)[nH]1 (configuration not stated),-101.9,
Cc1ccc(N2CCc3ncnc(N(C)C)c3CC2)nn1,-119.5,
Clc1cccc2c3c([nH]c12)CCN(Cc1cc2n(n1)CCNC2)C3,78.46,
COc1cnc(N2CC(N3CCOCC3)C2)nc1-c1ccnn1C,75.52,
